CDK5 inh – inhibitors of human CDK5/p35 kinase; 0.01% of 330,000 active; inhibition, % at 10 µM; Recombinant CDK5/p35, ADP-Glo luminescence, 60 min; AID 488839;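 active = highest replicate inhibition of at least 50% and at least 75% of replicates reaching 50%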;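 note: plate controls were DMSO neutral control for no effect and GW8510 at 10 µM for full effect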
N-glyco inh – blocks N-linked glycosylation in D54 reporter cells; D54 ERlucT glycosylation luciferase reporter, 24 h; percent of 100 nM tunicamycin response; reporter increase, % at 12.5 µM; 0.23% of 360,000 active;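 active = mean luciferase reporter signal, scaled so untreated is 0 and the glycosylation-blocking control 100, at or above a set limit in every replicate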;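 note: luciferase carries N-glycosylation sites so blocking glycosylation raises the light; 0% = median of neutral control wells and 100% = median of 100 nM tunicamycin wells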
ALR inh – human ALR oxidase inhibition via reduced H2O2; 3.8% of 290,000 active; purified ALR, DTT oxidation, H2O2 HRP-luminol luminescence; inhibition, % (test concentration not listed); P55789;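 active = mean replicate inhibition above about 79%, with every replicate also reaching it, limit read from the data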
NSD2 inh – NSD2 (human) methyltransferase inhibition. O96028. NSD2 peptide methylation, AlphaScreen, 120 min. inhibition, % at 12.5 µM. 0.54% of 310,000 active; in the data active = inhibition above about 50%
CASP6 VEID inh – inhibitors of human caspase-6; P55212; purified caspase-6, Z-VEID-R110 cleavage fluorescence; inhibition, % at 12.5 µM; 0.53% of 350,000 active; AID 686996;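 active = mean inhibition across replicates at least about 35%, with every replicate also reaching that limit, limit read from the data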;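 note: 0% = median of neutral control wells and 100% = no fluorescence left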
Target sequence (P55212 24-179 limits assumed): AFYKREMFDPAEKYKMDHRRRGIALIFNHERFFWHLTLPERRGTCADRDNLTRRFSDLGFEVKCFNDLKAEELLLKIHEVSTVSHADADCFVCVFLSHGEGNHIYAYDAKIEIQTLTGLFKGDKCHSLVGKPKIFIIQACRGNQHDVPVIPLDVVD
Target sequence (P55212 194-293 limits assumed): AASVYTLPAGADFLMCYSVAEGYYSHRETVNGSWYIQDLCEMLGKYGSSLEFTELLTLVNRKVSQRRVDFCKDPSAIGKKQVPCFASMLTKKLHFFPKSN
Mot1-301 SUMO – inhibitors of SUMOylation pathway: yeast Mot1-301 growth rescue; growth rescue, % at 18.8 µM; 1% of 320,000 active; S. cerevisiae Mot1-301 growth rescue, ATP luminescence, 38.5C; percent above DMSO median, 100 means doubled; AID 2716;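 active = every valid replicate shows activation above 250% relative to neutral control wells; inactive = the rest, any valid replicate at or below 250%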;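 note: OY570 slx delta 5 strain wells were the positive control but not used for scaling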
* hit, by the source's call; ! = repeats disagree. Compounds with a hit are over-represented: about 3.9% of the library has one in this group of screens.

For Cc1ccc(OCC(=O)Nc2ccc(S(=O)(=O)Nc3ccccn3)cc2)c(C)c1 the results were CDK5 inh 0, N-glyco inh 1, ALR inh -4, NSD2 inh 1 and Mot1-301 SUMO 124.
O=C(NN=C1CCCC1)c1[nH]c2ccc(Br)cc2c1-c1ccccc1 was read as ALR inh 3, NSD2 inh -3, CASP6 VEID inh -6 and Mot1-301 SUMO 13.
Screening CCCCn1nc(NS(=O)(=O)c2cccc3nonc23)c2cc3cccc(C)c3nc21 returned N-glyco inh -1, ALR inh 98*, CASP6 VEID inh -1 and Mot1-301 SUMO 6.
For Cc1ccc(NCc2n[nH]c(=S)n2-c2ccccc2)cc1 the results were CDK5 inh 2, N-glyco inh 1, ALR inh 98*, NSD2 inh 0, CASP6 VEID inh -1 and Mot1-301 SUMO 0.
For C/C=C/c1ccc2c(c1)O[C@H](CN(C)C(=O)c1ccccc1F)[C@@H](C)CN([C@@H](C)CO)S2(=O)=O the results were CASP6 VEID inh -3.
Screening O=C(NC(=S)NNC(=O)c1ccco1)c1ccc(Br)cc1 returned CDK5 inh 4, N-glyco inh 1, ALR inh 99*, NSD2 inh 4, CASP6 VEID inh 2 and Mot1-301 SUMO -17.
Screening CC1(C)Cc2ccccc2-c2nnc(SCC(=O)N3CCN(c4ccccc4)CC3)n21 returned CDK5 inh 1, N-glyco inh -2, ALR inh 97* and Mot1-301 SUMO 10.
COc1ccc(C(=O)NNC(=O)c2ccccn2)cc1 was read as CDK5 inh 55*, N-glyco inh -23, ALR inh 29, CASP6 VEID inh 0 and Mot1-301 SUMO -18.
For CCC(=O)N1CC2(C1)[C@H](c1ccccc1)[C@@H](CO)N2S(=O)(=O)Cc1ccccc1 the results were CASP6 VEID inh 0.
For Cc1ccc(C)c(Nc2c([N+](=O)[O-])ccc3nonc23)c1 the results were CDK5 inh -1, N-glyco inh -1, ALR inh -3 and Mot1-301 SUMO 11.
For Cc1ccc(S(=O)(=O)NNC(=O)c2sccc2-n2cccc2)cc1 the results were CDK5 inh 0, N-glyco inh 1, ALR inh 51 and NSD2 inh 3.
`COc1ccc(C2SCC(=O)N2Cc2ccccc2)cc1` (stereo unspecified) gave CDK5 inh 0, N-glyco inh 2, ALR inh 81*, NSD2 inh 1, CASP6 VEID inh 3 and Mot1-301 SUMO -1.
For CCC(=O)Oc1ccc2c(c1)O/C(=C\c1ccco1)C2=O the results were CDK5 inh 3, N-glyco inh 1, ALR inh 14, NSD2 inh 1, CASP6 VEID inh 59* and Mot1-301 SUMO 4.
For O=C(Nc1cccc(F)c1)c1cc(S(=O)(=O)N2CCOCC2)ccc1N1CCCC1 the results were CDK5 inh 0, N-glyco inh 28*, ALR inh -3, NSD2 inh 3 and Mot1-301 SUMO -9.
Screening CCCC(=O)N1CCCC(C(=O)c2ccc(OC)c(OC)c2)C1 (stereo unspecified) returned CDK5 inh 1, N-glyco inh 1, NSD2 inh -1, CASP6 VEID inh 2 and Mot1-301 SUMO 5.
For COc1ccc(S(=O)(=O)Nc2ccc3c(c2)CC(=O)N([C@@H](C)CO)C[C@H](C)[C@@H](CN(C)C(=O)NC2CCCCC2)O3)cc1 the results were CASP6 VEID inh -1.
`C(=N\Nc1nc2ccccc2[nH]1)/c1ccc2ncccc2c1` gave CDK5 inh 7, N-glyco inh 45*, ALR inh 13, CASP6 VEID inh 0 and Mot1-301 SUMO -15.
`Cc1ccc(N2C(=O)C(CC(=O)Nc3cccc(F)c3)N(C3CC3)C2=O)cc1` (stereo unspecified) gave CDK5 inh 0, N-glyco inh 3, ALR inh 79*, CASP6 VEID inh -1 and Mot1-301 SUMO -4.
`O=C(CSc1n[nH]c(=O)[nH]c1=O)N/N=C/c1ccccc1O` gave CDK5 inh -1, N-glyco inh 0, NSD2 inh -8 and Mot1-301 SUMO -11.
CCc1c(O)nc(SCC(=O)N2CCOCC2)n(-c2ccccc2)c1=O was read as CDK5 inh -1, N-glyco inh 1, ALR inh 96*, NSD2 inh -4 and Mot1-301 SUMO -3.
`S=c1nc(-c2csc3c2CCCC3)[nH][nH]1` gave CDK5 inh 3, N-glyco inh 3, ALR inh 99*, NSD2 inh -1 and CASP6 VEID inh 1.

Compound activity from PubChem BioAssay.
